Screen size: about 420,000 compounds; about 50,000 (12%) were called active. Where a call stands in place of a potency, no number is given. Not shown: some 26% with an inconclusive outcome. Only a selection was taken, and actives are over-represented in it overall. Values without a mark were called inactive. The call rests on the fitted dose curve; in most records, active means well fitted inhibition curve with a large enough effect; inconclusive means small, poorly fitted or top-dose-only effect; inactive means flat fitted curve, though single readings scatter.
Assay: qHTS for Inhibitors of human tyrosyl-DNA phosphodiesterase 1 (TDP1): qHTS in cells in presence of CPT; further: nearly all actives have a fitted effect of over 55% in size
Conditions: chicken DT40 Tdp1-/-;hTDP1 cells + 20 nM CPT, ATP luminescence, 48 h; series mostly up to 46.2 µM
Summary of the method: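 Cell growth measured by CellTiter-Glo luminescence after a minimum 48 h, 37 C compound exposure with 20 nM CPT in Tdp1-knockout DT40 cells stably expressing hTDP1, seeded 400/well; qHTS titration format.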
Potency means the concentration at half of the fitted maximal effect.

SMILES	Potency	activity change, negative = growth inhibition
Cc1cc(NC(=O)Nc2c[nH]c(=O)[nH]c2=O)ccc1Br	inactive	
O=C(NCC1CCCO1)/C(=C/c1ccc(Cl)cc1)NC(=O)c1ccccc1 (centres undefined)	inactive	
O=C(COC(=O)COc1ccccc1F)Nc1cccc(S(=O)(=O)N2CCCCC2)c1	inactive	
CC(=O)NC(c1ccccc1)c1nc(-c2ccccc2C)cs1 (centres undefined)	inactive	
C/C(Nc1ccc2oc(=O)ccc2c1)=C1/C(=O)CC2[C@@H]1C2(C)C (some centres undefined)		6.03% [at 9.04 µM]
O=C1c2ccccc2C(=O)N1CCOc1ccc(F)cc1	inactive	
Cc1oc2ncn(CC(C)C)c(=O)c2c1C(=O)N1CCN(c2ccccc2F)CC1	inactive	
COc1ccc(S(=O)(=O)NCC(c2ccc(N(C)C)cc2)N2CCc3ccccc32)cc1OC (centres undefined)	inactive	
CCc1nnc(NC(=O)/C=C/c2ccc(C)o2)s1	inactive	
Cc1cc(C)n2nc(C(=O)OC(C)C(=O)c3cc(C)c(C)cc3C)nc2n1 (centres undefined)	inactive	
COc1ccc(N2CCN(C(=O)c3cccs3)CC2)cc1	inactive	
Cc1nn(CC#N)c(=O)n1N(C)c1ncc(C(F)(F)F)cc1Cl	inactive	
CCCS(=O)(=O)NC(=O)C1(C)CCCN(C(=O)c2cc(C)on2)C1 (centres undefined)	inactive	
COc1cccc(CNc2nc(NCc3ccccc3OC)nc3ccsc23)c1	9.2 µM (active)	
COC(=O)Cc1c(O)ccn(Cc2cccc(C(F)(F)F)c2)c1=O	inactive	
COCCCNC(=O)C1CCN(c2ccc(N3CCOCC3)nn2)CC1	inactive	
C=C(Br)Cn1c(CCCC)nc2ccccc21	18.4 µM (active)	
CCCCNC(=O)c1nc(C2CCN(S(=O)(=O)c3ccc(F)c(F)c3)CC2)oc1-c1cccc(C(F)(F)F)c1	inactive	
CC(Oc1ccccc1)C(=O)NN1Cc2ccccc2C1=N (centres undefined)	inactive	
O=C(/C=C/Sc1ncn[nH]1)c1ccc(Cl)cc1	2.31 µM (active)	
COc1cc2ccccc2cc1C(=O)Nc1ccc(N2CCOCC2)cc1	inactive	
CCN(CC)c1ccc(/C=N/NC(=O)c2cnccn2)c(O)c1	5.17 µM (active)	
CC(=O)Oc1ccc(C(C)=O)c2c1OCCO2	inactive	
Nc1cc(C(=O)N2CCN(c3ccccc3Cl)CC2)ccc1N1CC2CC(C1)c1cccc(=O)n1C2 (centres undefined)	inactive	
COCc1nnc(NC(=O)c2ccc3c(c2)OCO3)s1	inactive	

SMILES	Potency	activity change, negative = growth inhibition
COC(OC)c1ccnc(SCc2ccccc2Cl)n1	inactive	
Nc1ccccc1SC(C[N+](=O)[O-])c1ccccc1 (centres undefined)	4.11 µM (active)	
CCOc1ccc(CCNC(=O)c2c(C)oc3ncn(C)c(=O)c23)cc1	inactive	
Cc1n[nH]c(=O)c2c1nnn2Cc1ccc(F)cc1	inactive	
CCN1N=C(c2ccccc2)CCC1=O	inactive	
CC(C)OCCCNc1ncnc2c1[nH]c1ccc(F)cc12	2.91 µM (active)	
Cc1ccccc1C1=N/C(=C/c2cccnc2)C(=O)O1	inactive	
CC(C)OC(=O)C(C#N)c1nc2ccccc2nc1N1CCN(Cc2ccccc2)CC1 (centres undefined)	23.1 µM (active)	
Cc1cc(Br)cn2c(Cc3ccccc3C(F)(F)F)c(-c3ccc(Cl)cc3)nc12	inactive	
CC(C)(C)n1nnnc1C(c1ccccc1F)N1CCN(C(=O)c2ccco2)CC1 (centres undefined)	inactive	
CCOC(=O)c1c(C)oc(C)c(C(=O)OCC)c1=O	inactive	
COc1ccc(Cl)cc1C(=O)OCC(=O)NCc1cccs1	inactive	
C/C=C/NNC(=O)Cc1ccc(OC)cc1	3.55 µM (active)	
CC(C)(C)Nc1c(N)c(=O)oc2ccccc12	inactive	
N#C/C(=C\c1cccnc1)C(=O)Nc1ccc(SC(F)F)cc1	inactive	
CC(C)OC(=O)CC(=O)CC(O)c1cccc([N+](=O)[O-])c1 (centres undefined)	inactive	
CC(C)[C@@H]1NC(=O)c2cc([N+](=O)[O-])cc(I)c2NCCC[C@@H](C(=O)NC(CC(=O)O)C(N)=O)NC(=O)[C@H](CO)NC1=O (some centres undefined)	inactive	
Cc1ccc(S(=O)(=O)NCC(=O)N2CCOCCOCCOCCOCC2)cc1	inactive	
COc1cc2nc(NCC(C)c3ccccc3)n3nc(-c4ccccc4)nc3c2cc1OC (centres undefined)	16.4 µM (active)	
Cc1cc(C)n(CCNC(=O)CC2C(=O)NCCN2Cc2ccc(C)o2)n1 (centres undefined)	inactive	
CN(C)c1ccc(/C=C/c2sc3ccccc3[n+]2CCCCBr)cc1	0.316 µM (active)	
CCCCOc1ccc(CN2C(=O)C(=O)c3cc(Br)cc(C)c32)cc1OC	0.82 µM (active)	
COC(=O)[C@]1(S(=O)(=O)c2ccccc2)C[C@@H]2ON=C(c3ccc(OC)cc3)[C@@H]2C1	inactive	
CCCCNC(=O)CCn1c(=O)c2ccccc2n(Cc2cc(C)ccc2C)c1=O	inactive	
CC1Cc2cc(S(=O)(=O)CCC(=O)NCc3ccc(Cl)cc3)ccc2N1C(=O)C1CC1 (centres undefined)	3.66 µM (active)	

SMILES	Potency	activity change, negative = growth inhibition
O=C(COc1ccccc1)Nc1cc2c3c(c1)CC(=O)N3CCC2	inactive	
Nc1scc[n+]1Cc1cccc2cccnc12	inactive	
CN1C/C(=C/c2cccs2)C(=O)/C(=C\c2cccs2)C1	inactive	
COCCNc1ncnc2c1ncn2[C@H]1CN(CCN2CCOCC2)C[C@@H](CO)O1	inactive	
Cc1ccc(-c2nc3ccccn3c2Nc2c(C)cccc2C)o1	16.4 µM (active)	
Cc1cccc(NC(=O)CN2CCN(C(=O)C3CCN(C(=O)/C=C/c4ccccc4)CC3)CC2)c1C	16.4 µM (active)	
COc1ccc(-c2nnc3n2CCCCC3)cc1	inactive	
COC(=O)CNC(=O)c1ccccc1[N+](=O)[O-]	inactive	
C=C1CCN([C@@H](Cc2ccccc2)C(=O)N2CCOCC2)S(=O)(=O)c2ccccc21	inactive	
O=C(CCc1ccccc1F)N1CCN(c2ccccc2)CC1	inactive	
CC1COc2ccccc2N1C(=O)c1ccc(F)cc1 (centres undefined)	inactive	
Cc1c(C)n2c(SCC(=O)N3CCCC3)nnc2[nH]c1=O	inactive	
Cc1cccc(OCCC(=O)OCc2csc(CC(=O)Nc3ccccc3C)n2)c1	inactive	
CCCc1cc(=O)[nH]c2nnc(SCC(=O)Nc3nnc(SCC)s3)n12	inactive	
COc1ccc(CN2[C@@H](CC(=O)O)c3cc(F)ccc3S2(=O)=O)cc1	inactive	
CS(=O)(=O)n1nc(-c2ccccc2)nc1NCc1ccco1	inactive	
COc1cc(OC)cc(C(=O)NCC(=O)OCc2csc(-c3ccccc3)n2)c1	16.4 µM (active)	
O=c1cnnc(Nc2ccccc2)[nH]1	inactive	
O=C(NCc1ccccc1)c1ccc2c(c1)nc1n2CCCCC1	inactive	
O=C(NC1CCCCC1)C1CCCN(S(=O)(=O)c2ccc(Br)s2)C1 (centres undefined)	inactive	
OCCN1CCN(c2ncnc3c2ncn3[C@H]2CN(Cc3ccco3)C[C@@H](CO)O2)CC1	inactive	
CCOc1ccc(C(=O)Nc2ccc(S(=O)(=O)Nc3cc(C)on3)cc2)cc1	inactive	
CCn1c(N)c(Br)c(=O)[nH]c1=O	inactive	
CC(C)C[C@@H]1COc2cc(N3CCC[C@@H]3CO)ccc2S(=O)(=O)N1	inactive	
COc1ccccc1NC(=O)CN1C(=O)c2ccccc2Sc2ccc(C(=O)N3CCCC3)cc21	inactive	

SMILES	Potency	activity change, negative = growth inhibition
CC(=O)c1cccc(NC(=S)N2CCN(S(C)(=O)=O)CC2)c1	inactive	
CC(=O)Nc1ccc(-c2cn3cccnc3n2)cc1	inactive	
CNN/C(N=Cc1ccc([N+](=O)[O-])s1)=N\S(=O)(=O)c1cc(C)c(Cl)cc1SCc1ccccc1	1.16 µM (active)	
COc1ccc(CCNC(=O)COC(=O)c2ncc(Cl)c(Cl)c2Cl)cc1OC	inactive	
C[C@@H]1CN([C@H](C)CO)C(=O)CCCn2nncc2CO[C@@H]1CN(C)C(=O)OCc1ccccc1	inactive	
NS(=O)(=O)c1ccc(NC(=S)NNC(=O)c2cccs2)cc1	inactive	
Cc1c(NC(=O)c2cc(-c3ccc(Br)cc3)on2)c(=O)n(-c2ccccc2)n1C	inactive	
COc1ccc2c(C)cc(SCC(=O)NCC3CCCO3)nc2c1 (centres undefined)	inactive	
COCCNC(=O)CSc1c(C)cnc2c1c(=O)n(C)c(=O)n2C	inactive	
CC(=O)N1CCN(Cc2cc(=O)oc3cc(C)ccc23)CC1	inactive	
COc1cccc(/C=C(/CC(=O)Nc2ccc(N3CCOCC3)cc2)c2nc3ccccc3s2)c1	inactive	
Cc1cccnc1NC(=O)Cn1c(=O)oc2ccccc21	inactive	
O=[N+]([O-])c1ccc(N2CCN(CC(O)COc3ccccc3)CC2)cc1 (centres undefined)	20.6 µM (active)	
COC(=O)c1cc(NC(=O)CCc2c(C)nc3c4c(C)cc(C)nc4nn3c2C)cc(C(=O)OC)c1	inactive	
Cc1ccc(-n2c(SCC(=O)NCCC3=CCCCC3)nc3n[nH]c(C)c3c2=N)cc1Cl	11.6 µM (active)	
CCc1nnc(SCc2cccc(F)c2)nc1CC	inactive	
CCOC(=O)C(C)n1cnc2c(nnn2-c2ccc(F)cc2)c1=O (centres undefined)	inactive	
Cc1ccc(NC(=O)CCN2C(=O)c3ccccc3C2=O)cc1C	inactive	
Cn1nc(C(F)(F)F)c(C(=O)Nc2cccc(C(F)(F)F)c2)c1SCc1ccc(Cl)cc1	16.4 µM (active)	
O=C(N/N=C/c1ccccc1O)/C(=C/c1ccccc1)CCO	3.26 µM (active)	
CCOc1ccc(N2CC(C(=O)NCCN3C(=O)S/C(=C\c4cccnc4)C3=O)CC2=O)cc1 (centres undefined)	inactive	
O=C(Nc1ccccc1Cl)NC1(C(=O)N2CCOCC2)CCCCC1	inactive	
CCN(C(=O)CSc1nnc(-c2ccncc2)o1)c1ccccc1	inactive	
CN(CC(=O)NC1CCCC1)S(=O)(=O)c1cnc[nH]1	inactive	
